Measured values taken from the supplement of paper PMC10849652.
Of roughly 8,800 targets only a part is listed; those with a hit were picked by preference. About 0.5% of all pairs of compound and target were hits.

Key:
Assay in all cases: log2 fold change, soluble protein after heating vs DMSO (PISA); higher = thermal stabilisation; K562 lysate, 10 uM; active = over 0.2 and 3.5 SD of the protein, either way, in both replicates (recomputed)
[1] = compound: CCCS(=O)(=O)Nc1ccc(F)c(C(=O)c2c[nH]c3ncc(-c4ccc(Cl)cc4)cc23)c1F [vemurafenib]
Outline: (§1)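 A 30 min treatment with 10 μM compound was applied to crude K562 extract at 1 mg/mL protein in PBS pH 7.4 with 1 mM MgCl2. Heating for 3 min spanned 48°C-58°C, after which aliquots were pooled, adjusted to 0.5% NP-40 at 4°C and spun at 21,000xg for 90 min. TMTpro 16plex LC-MS/MS of the supernatant, with channel sums equalised, gave values recorded as log-two fold change in thermal stability against solvent controls, from duplicates.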

[2] = compound: CCCS(=O)(=O)Nc1ccc(F)c(C(=O)c2c[nH]c3ncc(Cl)cc23)c1F
Outline: as §1

[3] = compound: CCN(CCCOc1ccc2c(Nc3cc(CC(=O)Nc4cccc(F)c4)[nH]n3)ncnc2c1)CCOP(=O)(O)O [barasertib]
Outline: as §1

[4] = compound: CC[C@@H]1C(=O)N(C)c2cnc(Nc3ccc(C(=O)NC4CCN(C)CC4)cc3OC)nc2N1C1CCCC1
Outline: as §1

[5] = compound: CC[C@@H]1C(=O)N(C)c2cnc(Nc3ccc(C(=O)N[C@H]4CC[C@H](N5CCN(CC6CC6)CC5)CC4)cc3OC)nc2N1C(C)C [volasertib]
Outline: as §1

[6] = compound: CCn1c(C(=O)N(C2CC2)C2CC2)cc2c3c(ncn3C)c(Nc3cc(C)n(C)n3)nc21
Outline: as §1

[7] = compound: CCn1cc(-c2ccnc3[nH]c(-c4cccc(CN(C)C)c4)cc23)c(-c2ccc(NC(=O)N(C)C)cc2)n1
Outline: as §1

[8] = compound: CN1CCC(CNc2ccc3ncc(-c4cccc(OC(F)(F)F)c4)n3n2)CC1
Outline: as §1

[9] = compound: CN1CCN(CCOc2cc(OC3CCOCC3)c3c(Nc4c(Cl)ccc5c4OCO5)ncnc3c2)CC1 [saracatinib]
Outline: as §1

[10] = compound: CN1CCN(c2nc(C3=C(c4c[nH]c5ccccc45)C(=O)NC3=O)c3ccccc3n2)CC1 [sotrastaurin]
Outline: as §1

Measured: log2 fold change

RFC5 (UniProt P40937)
inactive: [1] 0.034 | [2] -0.003 | [3] -0.017 | [4] -0.039 | [5] -0.079 | [6] 0.022 | [7] 0.137 | [8] 0.005 | [9] 0.008 | [10] 0.043

SEC13 isoform 3 (UniProt P55735)
active: [7] 0.507
inactive: [1] -0.001 | [2] -0.004 | [3] -0.031 | [4] -0.013 | [5] 0.007 | [6] 0.003 | [8] -0.042 | [9] -0.027 | [10] -0.015

RBM42 (UniProt Q9BTD8)
inactive: [1] -0.029 | [2] 0.027 | [3] -0.037 | [4] 0.076 | [5] -0.014 | [6] -0.006 | [7] 0.004 | [8] -0.002 | [9] 0.039 | [10] -0.009

RPS26P11 (UniProt Q5JNZ5)
active: [7] -0.688
inactive: [1] 0.012 | [2] -0.01 | [3] -0.03 | [4] 0.041 | [5] 0.017 | [6] 0.02 | [8] 0.224 | [9] 0.009 | [10] 0.05

RBM22 (UniProt Q9NW64)
inactive: [1] -0.014 | [2] -0.007 | [3] 0.022 | [4] 0.078 | [5] -0.004 | [6] -0.004 | [7] 0.058 | [8] 0.025 | [9] 0.01 | [10] -0.08

RSU1 (UniProt Q15404)
UniProt Q15404, sequence (Q15404 whole entry, looked up): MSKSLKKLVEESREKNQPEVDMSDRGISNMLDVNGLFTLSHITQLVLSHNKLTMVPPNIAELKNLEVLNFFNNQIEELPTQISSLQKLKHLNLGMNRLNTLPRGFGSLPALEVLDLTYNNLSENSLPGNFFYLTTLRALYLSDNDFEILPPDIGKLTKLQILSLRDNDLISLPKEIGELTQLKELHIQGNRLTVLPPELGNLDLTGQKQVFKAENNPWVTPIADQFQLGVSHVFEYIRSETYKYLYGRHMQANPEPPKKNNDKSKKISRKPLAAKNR
inactive: [1] -0.006 | [2] 0.005 | [3] -0.067 | [4] 0.026 | [5] 0.022 | [6] 0.004 | [8] -0.143 | [9] -0.032 | [10] -0.019
active: [7] 0.405

RABGGTB (UniProt P53611)
inactive: [1] -0.022 | [2] 0.058 | [3] 0.096 | [4] -0.034 | [5] 0.008 | [6] -0.031 | [7] 0.151 | [8] -0.033 | [9] -0.017 | [10] 0.037

RBSN (UniProt Q9H1K0)
inactive: [1] 0.051 | [2] 0.01 | [3] 0.023 | [4] 0.035 | [5] -0.087 | [6] 0.006 | [7] -0.075 | [8] 0.038 | [9] 0.023 | [10] -0.019

RANBP2 (UniProt P49792)
inactive: [1] -0.031 | [2] 0.015 | [3] 0.043 | [4] -0.022 | [5] -0.048 | [6] 0.026 | [7] -0.019 | [8] -0.031 | [9] 0.018 | [10] 0.015

RFC2 (UniProt P35250)
UniProt P35250, sequence (P35250 whole entry, looked up): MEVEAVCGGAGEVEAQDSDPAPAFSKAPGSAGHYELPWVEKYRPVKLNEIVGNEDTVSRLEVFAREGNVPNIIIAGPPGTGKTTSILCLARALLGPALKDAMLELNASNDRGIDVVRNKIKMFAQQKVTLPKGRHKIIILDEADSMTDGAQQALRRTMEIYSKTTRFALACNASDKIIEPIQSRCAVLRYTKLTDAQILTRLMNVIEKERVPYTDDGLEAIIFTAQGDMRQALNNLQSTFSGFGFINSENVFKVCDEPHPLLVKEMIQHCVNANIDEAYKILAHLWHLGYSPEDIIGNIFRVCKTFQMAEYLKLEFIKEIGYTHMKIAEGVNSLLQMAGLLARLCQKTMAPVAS
inactive: [1] -0.043 | [2] 0.007 | [3] 0.038 | [4] -0.095 | [5] -0.09 | [6] 0.024 | [7] -0.068 | [8] 0.023 | [9] -0.005 | [10] 0.03

RBM5 (UniProt P52756)
inactive: [1] -0.021 | [2] -0.018 | [3] 0.087 | [4] 0.013 | [5] -0.277 | [6] 0.064 | [7] 0.048 | [8] -0.012 | [9] -0.039 | [10] -0.03

RNF113A (UniProt O15541)
inactive: [1] 0.021 | [2] -0.012 | [3] -0.042 | [4] 0.04 | [5] 0.009 | [6] -0.056 | [7] -0.021 | [8] 0.017 | [9] 0.031 | [10] -0.056

ROCK1 (UniProt Q13464)
inactive: [1] 0.014 | [2] 0.004 | [3] 0.004 | [4] 0.018 | [5] -0.045 | [6] 0.001 | [7] -0.017 | [8] 0.025 | [9] -0.017 | [10] 0.015

RTN4IP1 (UniProt Q8WWV3)
inactive: [1] -0.02 | [2] 0.047 | [3] -0.049 | [4] -0.018 | [5] -0.014 | [6] -0.007 | [7] 0.058 | [8] -0.106 | [9] -0.048 | [10] 0.015

RDX (UniProt P35241)
active: [7] 0.712
inactive: [1] 0 | [2] -0.008 | [3] 0.003 | [4] 0.016 | [5] 0.017 | [6] -0.018 | [8] -0.109 | [9] -0.018 | [10] -0.013

RALGAPB (UniProt Q86X10)
UniProt Q86X10, sequence (Q86X10 whole entry, looked up): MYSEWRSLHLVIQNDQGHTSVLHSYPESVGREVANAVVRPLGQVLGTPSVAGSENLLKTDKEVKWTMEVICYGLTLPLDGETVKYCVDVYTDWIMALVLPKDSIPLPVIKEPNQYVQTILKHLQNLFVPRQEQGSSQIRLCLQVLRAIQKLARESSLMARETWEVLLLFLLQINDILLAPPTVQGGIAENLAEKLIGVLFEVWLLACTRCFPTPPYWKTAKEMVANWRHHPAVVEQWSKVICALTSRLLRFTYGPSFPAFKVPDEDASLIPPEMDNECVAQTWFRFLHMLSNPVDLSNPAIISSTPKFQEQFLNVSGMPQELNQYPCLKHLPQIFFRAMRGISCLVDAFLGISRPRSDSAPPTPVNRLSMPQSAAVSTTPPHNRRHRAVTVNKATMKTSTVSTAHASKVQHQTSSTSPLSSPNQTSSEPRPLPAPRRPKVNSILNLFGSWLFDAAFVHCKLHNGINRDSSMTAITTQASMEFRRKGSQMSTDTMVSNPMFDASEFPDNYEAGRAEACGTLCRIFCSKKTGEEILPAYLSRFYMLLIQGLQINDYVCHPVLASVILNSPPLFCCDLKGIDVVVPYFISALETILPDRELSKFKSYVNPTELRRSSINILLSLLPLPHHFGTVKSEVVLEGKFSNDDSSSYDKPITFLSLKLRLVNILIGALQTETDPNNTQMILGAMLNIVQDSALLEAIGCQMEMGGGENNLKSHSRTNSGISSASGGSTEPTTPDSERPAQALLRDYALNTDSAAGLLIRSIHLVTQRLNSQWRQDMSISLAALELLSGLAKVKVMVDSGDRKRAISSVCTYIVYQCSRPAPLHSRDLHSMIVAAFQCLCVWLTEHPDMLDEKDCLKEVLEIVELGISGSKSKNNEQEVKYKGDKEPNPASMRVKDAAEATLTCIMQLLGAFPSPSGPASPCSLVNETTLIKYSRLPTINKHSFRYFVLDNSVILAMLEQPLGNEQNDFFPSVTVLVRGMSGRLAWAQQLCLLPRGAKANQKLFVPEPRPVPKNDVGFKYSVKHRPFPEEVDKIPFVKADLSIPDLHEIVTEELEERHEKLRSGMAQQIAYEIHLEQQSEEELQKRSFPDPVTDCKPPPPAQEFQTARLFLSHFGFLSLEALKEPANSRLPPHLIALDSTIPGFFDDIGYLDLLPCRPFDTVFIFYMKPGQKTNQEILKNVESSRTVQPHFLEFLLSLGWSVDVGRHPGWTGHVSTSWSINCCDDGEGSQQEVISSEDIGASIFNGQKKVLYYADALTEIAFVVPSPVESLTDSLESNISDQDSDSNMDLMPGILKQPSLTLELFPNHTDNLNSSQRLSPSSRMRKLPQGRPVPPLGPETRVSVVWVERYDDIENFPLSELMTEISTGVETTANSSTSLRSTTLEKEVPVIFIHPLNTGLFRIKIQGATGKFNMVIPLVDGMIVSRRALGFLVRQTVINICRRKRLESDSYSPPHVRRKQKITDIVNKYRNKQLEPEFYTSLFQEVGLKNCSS
inactive: [1] 0.044 | [2] 0.016 | [3] 0.103 | [4] -0.008 | [5] -0.023 | [6] -0.013 | [7] -0.09 | [8] 0.07 | [9] 0.017 | [10] 0.032

RIOK2 (UniProt Q9BVS4)
inactive: [1] -0.074 | [2] 0.006 | [3] -0.053 | [4] 0.016 | [5] -0.026 | [6] -0.03 | [7] -0.115 | [8] 0.066 | [9] -0.023 | [10] 0.04

RDH14 (UniProt Q9HBH5)
inactive: [1] 0.038 | [2] 0.026 | [3] -0.007 | [4] -0.076 | [5] -0.022 | [6] 0.009 | [7] -0.228 | [8] 0.061 | [9] -0.015 | [10] 0.074

RPL37A (UniProt P61513)
active: [7] 0.371
inactive: [1] 0.003 | [2] -0.002 | [3] -0.013 | [4] -0.01 | [5] -0.015 | [6] -0.044 | [8] -0.158 | [9] -0.035 | [10] -0.138

SCO1 (UniProt O75880)
inactive: [1] -0.027 | [2] -0.012 | [3] -0.008 | [4] -0.009 | [5] 0.025 | [6] -0.027 | [7] -0.01 | [8] 0.016 | [9] 0.006 | [10] 0.016

SCD (UniProt O00767)
UniProt O00767, sequence (O00767 whole entry, looked up): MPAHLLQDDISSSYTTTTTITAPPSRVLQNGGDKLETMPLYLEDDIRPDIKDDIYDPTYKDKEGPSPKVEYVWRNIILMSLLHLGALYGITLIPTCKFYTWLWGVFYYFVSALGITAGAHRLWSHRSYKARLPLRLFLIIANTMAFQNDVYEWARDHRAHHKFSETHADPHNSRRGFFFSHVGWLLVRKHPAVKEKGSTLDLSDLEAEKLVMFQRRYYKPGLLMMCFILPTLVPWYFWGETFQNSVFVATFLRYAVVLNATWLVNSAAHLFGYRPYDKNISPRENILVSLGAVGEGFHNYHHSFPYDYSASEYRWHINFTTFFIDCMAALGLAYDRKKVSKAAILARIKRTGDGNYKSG
inactive: [1] -0.03 | [2] 0.111 | [3] 0.042 | [4] 0.006 | [5] 0.098 | [6] -0.082 | [8] 0.212 | [9] 0.071 | [10] 0.084
active: [7] -0.504

RAI14 isoform 2 (UniProt Q9P0K7)
UniProt Q9P0K7, sequence (Q9P0K7 whole entry, looked up): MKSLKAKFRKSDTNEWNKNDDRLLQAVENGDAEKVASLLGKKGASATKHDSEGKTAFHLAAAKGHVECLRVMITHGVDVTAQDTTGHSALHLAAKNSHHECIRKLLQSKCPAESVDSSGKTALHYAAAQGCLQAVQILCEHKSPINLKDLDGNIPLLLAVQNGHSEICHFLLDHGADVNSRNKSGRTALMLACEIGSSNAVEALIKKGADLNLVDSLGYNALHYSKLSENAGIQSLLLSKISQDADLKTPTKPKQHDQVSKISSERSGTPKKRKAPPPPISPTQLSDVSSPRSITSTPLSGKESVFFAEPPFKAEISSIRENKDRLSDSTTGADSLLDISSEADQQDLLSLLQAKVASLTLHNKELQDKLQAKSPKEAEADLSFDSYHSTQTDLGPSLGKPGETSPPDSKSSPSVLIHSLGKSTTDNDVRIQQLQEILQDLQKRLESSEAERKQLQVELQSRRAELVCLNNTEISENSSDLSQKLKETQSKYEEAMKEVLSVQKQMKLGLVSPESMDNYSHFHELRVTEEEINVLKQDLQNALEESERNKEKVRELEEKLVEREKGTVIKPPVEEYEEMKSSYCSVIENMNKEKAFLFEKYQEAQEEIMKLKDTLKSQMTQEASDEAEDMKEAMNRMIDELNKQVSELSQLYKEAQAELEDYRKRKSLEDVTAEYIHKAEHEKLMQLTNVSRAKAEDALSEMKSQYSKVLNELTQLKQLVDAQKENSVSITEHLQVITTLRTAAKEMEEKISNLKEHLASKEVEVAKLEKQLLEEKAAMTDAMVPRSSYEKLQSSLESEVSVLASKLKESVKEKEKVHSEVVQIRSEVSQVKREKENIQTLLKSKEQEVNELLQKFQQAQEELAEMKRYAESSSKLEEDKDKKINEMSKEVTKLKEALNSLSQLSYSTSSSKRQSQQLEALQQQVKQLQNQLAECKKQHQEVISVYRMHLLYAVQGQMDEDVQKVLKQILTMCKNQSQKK
inactive: [1] 0.001 | [2] 0.066 | [3] 0.061 | [4] -0.019 | [5] 0.005 | [6] 0 | [7] 0.045 | [8] -0.011 | [9] 0.031 | [10] 0.026

RTTN (UniProt Q86VV8)
inactive: [1] 0.066 | [2] 0.011 | [3] 0.043 | [4] -0.101 | [5] -0.293 | [6] 0.099 | [7] -0.347 | [8] -0.316 | [9] 0.047

RDH10 (UniProt Q8IZV5)
inactive: [1] 0.054 | [2] 0.032 | [3] 0.027 | [4] -0.011 | [5] 0.035 | [6] -0.072 | [7] -0.067 | [8] 0.062 | [9] -0.035 | [10] -0.006

RPL27 (UniProt P61353)
active: [7] 0.572
inactive: [1] -0.022 | [2] -0.002 | [3] 0.011 | [4] -0.001 | [5] -0.008 | [6] -0.001 | [8] -0.079 | [9] 0.019 | [10] -0.015

SAR1A (UniProt Q9NR31)
inactive: [1] 0.109 | [2] 0 | [3] 0.07 | [4] 0.03 | [5] -0.05 | [6] 0.021 | [7] -0.009 | [8] -0.108 | [9] 0.025 | [10] 0.084

RECQL5 (UniProt O94762)
inactive: [1] -0.028 | [2] -0.045 | [3] 0.02 | [4] 0.069 | [5] -0.187 | [6] -0.01 | [7] 0.131 | [8] -0.222 | [9] 0.018 | [10] 0.003

RNASEL (UniProt Q05823)
UniProt Q05823, sequence (Q05823 whole entry, looked up): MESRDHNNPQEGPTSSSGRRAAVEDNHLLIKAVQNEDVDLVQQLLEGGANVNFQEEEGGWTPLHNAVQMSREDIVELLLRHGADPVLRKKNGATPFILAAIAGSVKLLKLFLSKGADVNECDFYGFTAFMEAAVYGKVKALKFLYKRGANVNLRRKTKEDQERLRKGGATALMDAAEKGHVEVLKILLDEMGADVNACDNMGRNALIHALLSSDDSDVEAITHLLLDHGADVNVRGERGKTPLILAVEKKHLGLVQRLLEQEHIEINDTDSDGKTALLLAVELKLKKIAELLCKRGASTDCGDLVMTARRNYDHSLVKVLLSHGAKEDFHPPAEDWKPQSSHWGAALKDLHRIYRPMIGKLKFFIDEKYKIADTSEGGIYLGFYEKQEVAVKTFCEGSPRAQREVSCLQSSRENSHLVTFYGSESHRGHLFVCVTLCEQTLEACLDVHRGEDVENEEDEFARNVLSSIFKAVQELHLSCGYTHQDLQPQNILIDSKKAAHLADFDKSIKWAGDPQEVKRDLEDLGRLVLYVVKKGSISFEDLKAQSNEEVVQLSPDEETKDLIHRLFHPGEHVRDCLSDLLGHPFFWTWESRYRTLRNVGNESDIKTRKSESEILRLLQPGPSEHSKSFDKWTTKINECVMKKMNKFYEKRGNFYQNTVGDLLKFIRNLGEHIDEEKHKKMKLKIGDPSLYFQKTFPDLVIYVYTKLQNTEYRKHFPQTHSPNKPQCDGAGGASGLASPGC
inactive: [1] -0.004 | [2] 0.053 | [3] 0.077 | [4] -0.017 | [5] -0.103 | [6] 0.012 | [7] -0.006 | [8] -0.025 | [9] -0.011 | [10] 0.024

RASA3 (UniProt Q14644)
UniProt Q14644, sequence (Q14644 whole entry, looked up): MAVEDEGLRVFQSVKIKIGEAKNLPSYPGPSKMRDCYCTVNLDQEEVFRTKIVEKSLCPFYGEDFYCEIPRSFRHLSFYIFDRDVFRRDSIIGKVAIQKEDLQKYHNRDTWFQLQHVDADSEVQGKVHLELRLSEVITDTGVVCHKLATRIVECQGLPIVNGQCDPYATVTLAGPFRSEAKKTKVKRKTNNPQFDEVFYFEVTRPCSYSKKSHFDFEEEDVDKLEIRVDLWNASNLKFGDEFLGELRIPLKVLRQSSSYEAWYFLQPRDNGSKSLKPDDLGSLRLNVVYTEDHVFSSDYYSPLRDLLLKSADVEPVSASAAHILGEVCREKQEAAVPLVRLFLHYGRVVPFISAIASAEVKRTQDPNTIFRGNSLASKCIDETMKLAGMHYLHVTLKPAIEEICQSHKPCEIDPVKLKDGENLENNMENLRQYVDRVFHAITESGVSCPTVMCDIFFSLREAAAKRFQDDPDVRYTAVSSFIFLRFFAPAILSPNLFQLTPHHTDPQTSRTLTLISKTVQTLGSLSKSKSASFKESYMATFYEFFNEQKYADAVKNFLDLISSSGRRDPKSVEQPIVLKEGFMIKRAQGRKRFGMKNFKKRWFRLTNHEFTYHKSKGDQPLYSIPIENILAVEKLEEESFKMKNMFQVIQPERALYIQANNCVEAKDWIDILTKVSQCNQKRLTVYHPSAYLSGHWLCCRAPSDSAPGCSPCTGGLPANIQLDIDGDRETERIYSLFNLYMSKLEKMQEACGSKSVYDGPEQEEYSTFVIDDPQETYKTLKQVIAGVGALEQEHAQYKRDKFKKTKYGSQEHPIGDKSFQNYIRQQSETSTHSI
inactive: [1] -0.008 | [2] 0.009 | [3] 0.107 | [4] -0.1 | [5] -0.082 | [6] -0.058 | [7] 0.105 | [8] 0.298 | [9] -0.003 | [10] 0.048

RINT1 (UniProt Q6NUQ1)
inactive: [1] 0.065 | [2] 0.022 | [3] 0.095 | [4] -0.055 | [5] -0.113 | [6] 0.088 | [7] -0.048 | [8] -0.044 | [9] 0.095 | [10] 0.058
